Screening results: PubChem, National Center for Advancing Translational Sciences (NCATS)
Most compounds without a hit are left out; they make up all but 11% or so of the library.
PNC assembly inh = inhibitors of perinucleolar compartment assembly | hit rate 3.1% among 140,000 | AID 2417 | activity change (PNC), negative = inhibition, % at 10 µM | PC3M PTB-GFP, PNC prevalence imaging, 16 h; hits give low values;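 active = readout at or below -70, meaning at least 70% loss of cells showing the perinucleolar compartment, a nuclear body marking cancer cells; inconclusive = readout between -30 and a set limit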
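PC3M cells stably expressing PTB-GFP, 750–1000 cells/well, treated 16 h at 37 °C with compound (23 nl of library stock), in duplicate. After paraformaldehyde fixation and Hoechst stain, imaged at 20x; PNC prevalence scored by image analysis.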
HttQ103 aggreg = inhibitors of mutant huntingtin aggregate formation in PC12 cells | hit rate 1.1% among 220,000 | PC12 HttQ103-GFP aggregates, Acumen cytometry, 40 h | Potency, µM (doses to about 46.1 µM), most hits filed as inhibitors; note: nearly all actives have a fitted effect of over 60% in size
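Compounds (qHTS titration) were added to PC12 cells expressing an ecdysone-driven HTT exon 1 Q103–GFP fusion after induction with 100 nM tebufenozide. Aggregate formation was measured as GFP objects in cell lysates.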
HPGD inh = blocks human HPGD enzyme activity; P15428; purified HPGD, NADH fluorescence kinetic, PGE2 substrate; Potency, µM, hits mostly inhibitors; hit rate 4.3% among 150,000; AID 894; active = well fitted inhibition curve with a large enough effect, not every such curve was filed as active; inconclusive = small, poorly fitted or top-dose-only effect, or another doubt; inactive = no such curve, though single readings can be large or run the other way
Target sequence (P15428 whole entry, looked up): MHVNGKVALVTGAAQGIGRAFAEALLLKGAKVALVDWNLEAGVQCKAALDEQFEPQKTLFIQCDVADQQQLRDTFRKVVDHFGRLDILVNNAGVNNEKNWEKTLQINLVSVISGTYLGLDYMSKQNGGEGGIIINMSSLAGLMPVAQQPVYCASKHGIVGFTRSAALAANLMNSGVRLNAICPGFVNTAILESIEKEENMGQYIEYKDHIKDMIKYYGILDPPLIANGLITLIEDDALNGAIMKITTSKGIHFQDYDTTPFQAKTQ
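20 nM HPGD preincubated 15 min at room temperature with compound in 50 mM Tris-HCl pH 8, 0.01% Tween 20. Started with 1 mM NAD+ and 30 uM prostaglandin E2; NADH fluorescence (360/450 nm) read 5 times over 30-s intervals, last minus first.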
CBFb RUNX1 block = inhibitors of human CBF-beta and RUNX1 interaction; Q01196+Q13951; AlphaScreen CBFb-His/RUNX1-biotin binding, biochemical; Potency, µM (titrated, usually from 59.8 µM), usual class: inhibitors; 230,000 tested, under 10 active; AID 1477
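Proteins preincubated together for 20 min at RT before compound addition; 15 min later, nickel and streptavidin beads were added and left 90 min prior to AlphaScreen measurement.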
HTT ATP protect = Huntington cell model cytoprotection by ATP luminescence. PC12 HTT-Q103 induced, cytoprotection, ATP luminescence, 40 h. Potency, µM (doses to about 56.4 µM), most hits filed as activators. hit rate 0.14% among 230,000; note: nearly all actives have a fitted effect of over 45% in size
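Cells were plated at 1500 per well in phenol red-free DMEM with 5% equine and 5% calf serum. Tebufenozide (100 nM final) and compounds were added, then ATPlite reagent, and luminescence was read.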
ALDH1A1 inh = blocks purified human ALDH1A1 activity. AID 1030. Potency, µM (highest dose often 75.3 µM), most hits filed as inhibitors. hit rate 7.3% among 220,000. Purified ALDH1A1, NADH fluorescence, propionaldehyde substrate. P00352; active = well fitted inhibition curve with a large enough effect, not every such curve was filed as active; inconclusive = small, poorly fitted or top-dose-only effect, or another doubt; inactive = no such curve, though single readings can be large or run the other way
A number is an active result; - = inactive; ? = inconclusive; . = not tested or not shown; [ ] = another dose, or the depositor's remark. Unless noted, calls come from the whole dose curve; as a rule, active = well fitted curve in the direction sought with a large enough effect; inconclusive = small, poorly fitted or top-dose-only effect, or another doubt; inactive = no such curve, though single readings can be large; an effect the other way counts as inactive or inconclusive.

SMILES	PNC assembly inh	HttQ103 aggreg	HPGD inh	CBFb RUNX1 block	HTT ATP protect	ALDH1A1 inh
Cc1occc1C(=O)NN=C1C2CC3CC(C2)CC1C3	-100.0	-	-	-	-[10 µM]	?
COCCn1c(=O)cnc2cnc(OC)nc21	.	.	.	.	-	-
CCOC(=O)c1sc2ncn(/N=C/N(C)C)c(=O)c2c1C	-86	-	-	-	-[1.9 µM]	-
CC1(C)CNC(=O)c2sc(N3CCCCC3)nc2C1	?	-	-	-	-	-
COC(=O)c1nn(-c2ccccc2)c(Sc2ccc(OC)cc2)c1/C=N/O	?	-	.	-	-	?
O=C(C1CCCN(Cc2cccs2)C1)N1CCCCCC1 (centres undefined)	-	-	.	-	-	-
O=C(c1cc(-c2cccnc2)nc2ccc(Br)cc12)N1CCN(c2ncccn2)CC1	?	-	16µM	-	-	-
Cc1ccc(C2(C)NC(=O)N(CC(=O)NCc3cccs3)C2=O)cc1 (centres undefined)	-108.4	-	?	-	-[10 µM]	-
CCCNc1nc2c(c(=O)n(C)c(=O)n2C)n1CCc1ccccc1	-	?	-	-	-	-
Cc1ccc(-c2cnc(SCC(=O)N3CCCc4ccccc43)n2C)cc1	-	-	-	-	-	?
N#CC1=C(N)Oc2cc(O)c(C=Nc3ccccc3)cc2C1c1ccccc1 (centres undefined)	-	1.6µM	-	-	-[1.9 µM]	?
Cc1nn(-c2ccccc2)c(C)c1/C=N/n1c(-c2ccc(C(C)(C)C)cc2)n[nH]c1=S	-	?	?	-	-	-
C=CC[C@](C)(Nc1ccc(OC)cc1)C(=O)OCC	.	.	-	-	?	-
Cc1ccc(/C=N/NC(=O)c2cccnc2)o1	.	-	.	-	-	-
Cc1ccccc1CNS(=O)(=O)c1ccc2c(c1)OCCO2	-118.9	-	25.1µM	-	-[10 µM]	-
COc1ccc(C(=O)CSc2nnnn2Cc2ccccc2)cc1	-	?	-	-	-	13µM
Cn1cccc1C(=O)N1CCC2(CC1)CN(C(c1ccccc1)c1ccccc1)C2	.	.	-	.	-	?
N#C/C(=N\Nc1cc(Cl)cc(Cl)c1)c1nnc2n1CCCCC2	?	-	25µM	-	-[10 µM]	8.9µM
CC(=O)OCC(CO)OC(C)=O (stereo not drawn) (tested in a mixture with another compound)	.	.	.	-	.	.
CC1(C)C(=O)C(c2ccccc2)=C2CN3C(=O)N(CCc4ccccc4)C(=O)C3(Cc3ccc(F)cc3)C=C21 (centres undefined)	.	.	-	-	-	-
COc1ccc(COc2ccsc2C(=O)Nc2ccc(Cl)cc2)cc1	-86.0	-	-	-	-[10 µM]	-
Cc1ccc(S(=O)(=O)N/N=C/c2ccc(OC3CSC3)cc2)cc1	-	-	-	-	-	-
O=C(NCC1CC1)c1ccc(Oc2cc(Cl)cc(Cl)c2)o1	.	-[9.22 µM]	.	-	-[10 µM]	?
COc1cccc(-c2nnc(NC(=O)c3ccc(S(=O)(=O)N4CCOCC4)cc3)o2)c1	-	10µM	-	-	-	-
Cc1cccc(N=Nc2cnc(N)s2)c1	.	-[9.22 µM]	.	-	-[10 µM]	-
SMILES	PNC assembly inh	HttQ103 aggreg	HPGD inh	CBFb RUNX1 block	HTT ATP protect	ALDH1A1 inh
CCOC(=O)c1ccc(NC(=O)c2ccc(NC(=O)c3ccccc3)cc2)cc1	-	-	-	-	-[10 µM]	-
Nc1nc(N)nc(CC(=O)O)n1	.	.	-	.	-[10 µM]	-[13.5 µM]
O=C1C(Cl)=C(N2CCN(c3ccccc3[N+](=O)[O-])CC2)C(=O)c2ccccc21	?	?	-	?	-[10 µM]	7.1µM
O=C(Nc1nnc(C2CC2)o1)c1ccc(S(=O)(=O)N2CCCc3ccccc32)cc1	-	11µM	-	?	-	-
COc1ccc2cc(C(=O)Nc3ccc(F)cc3)sc(=O)c2c1OC	-	-	-	-	-	-
COc1ccc(OC)c(-n2c(-c3cc(-c4ccc(F)cc4)n[nH]3)n[nH]c2=S)c1	-	-	.	-	-	-
COc1cccc(N2CCN(c3c(C#N)c(C(F)(F)F)nn3C)CC2)c1	-	11µM	-	-	-	-
C/C(N[C@@H]1CSCC1O)=C1/C(=O)CC2[C@@H]1C2(C)C (some centres undefined)	.	.	-	-	-	8.9µM
Cc1ccc(S(=O)(=O)NC(C)(C)CSc2ncccn2)cc1	.	-[9.22 µM]	.	-	-[10 µM]	18µM
Cc1cc(C)c2c3c(sc2n1)C1(CCSCC1)C(C#N)=C(N)O3	-	-	-	?	-[10 µM]	25µM
CN(C)CC/C=C1\c2ccccc2COc2ccc(CC(=O)O)cc21	.	-	.	.	-	.
